# Measurements as given in PubChem BioAssay.
# Activity calls are given as the source filed them. Unless noted, how the calls were made is not given here.
# Key:
# [1] = compound effects on lung adenocarcinoma cell viability – A549, calcein-AM fluorescence, 48 h, basal, profiling panel (AID 1162); details: higher = more signal; further: test concentration not given here
# [2] = compound effects on differentiated 3T3-L1 adipocyte viability – cell-based, 3T3-L1 adipocytes, calcein-AM fluorescence, 48 h, basal, profiling panel (AID 1163); details: 3T3-L1 adipocytes viability, higher = more signal; further: test concentration not given here
# [3] = compound effects on hepatocellular carcinoma cell viability – HepG2, calcein-AM fluorescence, 48 h, basal, profiling panel (AID 1164); details: higher = more signal; further: test concentration not given here
# [4] = compound effects on multiple myeloma cell viability – MM1S, calcein-AM fluorescence, 48 h, basal, profiling panel (AID 1165); details: higher = more signal;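 further: viability of MM1S multiple myeloma cells under basal unstimulated conditions; test concentration not given here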
# [5] = calcein-AM signal in unstimulated myeloma cells – cell-based, calcein-AM fluorescence, 48 h, PK04 Diversity Set, profiling panel (AID 1166); details: RPMI8226 myeloma viability, higher = more signal;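 further: cells grown under basal conditions without added stimulus; test concentration not given here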
# [6] = JC-1 mitochondrial signal, unstimulated HepG2 cells – cell-based, JC-1 fluorescence, 24 h, 100 nL compound, profiling panel (AID 1167); details: HepG2 mitochondrial potential, higher = more signal; further: test concentration not given here
# [7] = JC-1 mitochondrial signal, unstimulated adipocytes – cell-based, JC-1 fluorescence, 3T3-L1 adipocytes, 24 h, 100 nL compound, profiling panel (AID 1168); details: JC-1 mitochondrial fluorescence, higher = more signal, called active from +8 up or from −8 down; further: test concentration not given here
# [8] = JC-1 mitochondrial signal, unstimulated myeloma cells – cell-based, JC-1 fluorescence, RPMI8226, 24 h, 100 nL compound, profiling panel (AID 1169); details: JC-1 mitochondrial potential fluorescence, higher = more signal; further: test concentration not given here
# [9] = JC-1 mitochondrial signal, unstimulated MM1S myeloma – cell-based, JC-1 fluorescence, 24 h, 100 nL compound, profiling panel (AID 1170); details: MM1S mitochondrial potential, higher = more signal; further: test concentration not given here
# [10] = resazurin metabolic signal in A549 cells – cell-based, resazurin fluorescence, 24 h, PK04 Diversity Set, profiling panel (AID 1171); details: A549 viability, higher = more signal, called active from +8 up or from −8 down; further: test concentration not given here
# [11] = resazurin metabolic signal in HepG2 cells – cell-based, resazurin fluorescence, 24 h, PK04 Diversity Set, profiling panel (AID 1172); details: HepG2 viability, higher = more signal; further: test concentration not given here
# [12] = budding yeast growth changes without added modifier – OD600, strain BY4716, 24 h, basal condition, primary screen (AID 1173); details: S. cerevisiae BY4716 growth, OD600, 24 h; higher = more signal, called active from +8 up or from −8 down
# [13] = viability profiling in MM1S myeloma cells – cell-based, resazurin fluorescence, basal, 24 h, PK04 Diversity Set, profiling panel (AID 1174); details: higher = more signal, called active from +8 up or from −8 down; further: test concentration not given here
# [14] = biological target: Dihydroorotate dehydrogenase (quinone), mitochondrial (Plasmodium falciparum (isolate 3D7)) (UniProt Q08210); experiment: inhibition of P. falciparum DHODH – biochemical, C-terminal His tag, absorbance 600 nm, primary screen (AID 1175); details: PfDHODH enzyme, DCIP absorbance 600 nm; higher = more signal, called active from +8 up or from −8 down;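 further: recombinant parasite enzyme with a five histidine tag at its C terminus; test concentration not given here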
# [15] = inhibition of PAO1 biofilm formation – strain PAO1, LB-PBS medium, absorbance 600 nm, primary screen (AID 1176); further: test concentration not given here; details: P. aeruginosa PAO1 growth/biofilm, A600, 12 h; higher = more signal
# [16] = growth modulation of vineyard yeast isolate – strain RM11-1a, OD600, basal, 24 h, primary screen (AID 1177);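 further: cultures grown under basal conditions with no added stressor; test concentration not given here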; details: S. cerevisiae RM11-1a growth, OD600, 24 h; higher = more signal, called active from +8 up or from −8 down
# [17] = growth of efflux-deficient E. coli DRC39 – strain DRC39, OD650, 24 h, E. coli filamentation inducers, primary screen (AID 1178);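 further: growth measured as culture turbidity by optical density at 650 nm; test concentration not given here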; details: E. coli DRC39 acrAB, higher = more signal, called active from +8 up or from −8 down
# [18] = growth of efflux-deficient E. coli DRC39 – strain DRC39, OD650, 48 h, E. coli filamentation inducers, primary screen (AID 1179);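 further: screen aims at cell division blockers that make cells filament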; details: E. coli DRC39 delta-acrAB growth, higher = more signal, called active from +8 up or from −8 down
# [19] = viability profiling in RPMI8226 myeloma cells – cell-based, resazurin fluorescence, basal, 24 h, PK04 Diversity Set, profiling panel (AID 1180); details: higher = more signal;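 further: RPMI8826 multiple myeloma cell line at 5000 cells per well; test concentration not given here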
# [20] = biological target: E3 ubiquitin-protein ligase XIAP (Homo sapiens) (UniProt P98170); experiment: small molecules binding XIAP protein – biophysical, small-molecule microarray, fluorescence 635 nm, primary screen (AID 1181); details: higher = more signal;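 further: score merges 667 nm emission and signal to noise over triplicate slides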
# Chain of E3 ubiquitin-protein ligase XIAP (Homo sapiens) (P98170 whole entry, looked up): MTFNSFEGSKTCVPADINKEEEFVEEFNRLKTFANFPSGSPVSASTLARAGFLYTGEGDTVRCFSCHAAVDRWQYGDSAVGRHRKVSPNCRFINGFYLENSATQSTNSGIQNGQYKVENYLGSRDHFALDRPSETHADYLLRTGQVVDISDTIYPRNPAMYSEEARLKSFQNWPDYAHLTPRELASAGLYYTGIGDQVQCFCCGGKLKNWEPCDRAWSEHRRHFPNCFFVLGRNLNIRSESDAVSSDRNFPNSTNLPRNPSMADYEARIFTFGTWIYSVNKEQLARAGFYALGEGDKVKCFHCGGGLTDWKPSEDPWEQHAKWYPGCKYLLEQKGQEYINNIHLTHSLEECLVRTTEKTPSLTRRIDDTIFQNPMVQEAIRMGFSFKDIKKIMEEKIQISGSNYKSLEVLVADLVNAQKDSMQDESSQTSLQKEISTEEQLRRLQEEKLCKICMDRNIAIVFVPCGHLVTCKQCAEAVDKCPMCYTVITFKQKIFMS
# Chain of Dihydroorotate dehydrogenase (quinone), mitochondrial (Plasmodium falciparum (isolate 3D7)) (Q08210 whole entry, looked up): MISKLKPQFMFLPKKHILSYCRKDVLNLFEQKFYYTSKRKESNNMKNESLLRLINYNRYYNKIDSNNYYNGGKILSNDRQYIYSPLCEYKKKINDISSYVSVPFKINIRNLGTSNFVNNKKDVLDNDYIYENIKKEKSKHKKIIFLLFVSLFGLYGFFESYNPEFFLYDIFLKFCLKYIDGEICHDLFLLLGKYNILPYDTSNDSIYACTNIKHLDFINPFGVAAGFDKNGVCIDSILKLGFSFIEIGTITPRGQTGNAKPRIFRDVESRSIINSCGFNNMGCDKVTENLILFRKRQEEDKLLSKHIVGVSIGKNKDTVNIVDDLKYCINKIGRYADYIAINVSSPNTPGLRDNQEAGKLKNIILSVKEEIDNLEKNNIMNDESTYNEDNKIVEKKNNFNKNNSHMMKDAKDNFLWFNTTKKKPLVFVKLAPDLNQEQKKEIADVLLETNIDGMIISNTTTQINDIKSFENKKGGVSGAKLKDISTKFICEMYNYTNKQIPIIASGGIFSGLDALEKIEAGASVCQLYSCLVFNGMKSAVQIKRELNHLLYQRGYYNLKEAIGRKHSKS
SMILES,z-score [1],z-score [2],z-score [3],z-score [4],z-score [5],z-score [6],z-score [7],z-score [8],z-score [9],z-score [10],z-score [11],z-score [12],z-score [13],composite z-score [14],z-score [15],z-score [16],z-score [17],z-score [18],z-score [19],composite z-score [20]
CCCC=C(CCC)[C@@H](NP(=O)(c1ccccc1)c1ccccc1)c1ccc(C(F)(F)F)cc1,-0.779,-0.531,-0.365,0.463,0.218,-0.497,-1.53 (inactive),0.72,-0.379,0.472 (inactive),1.02,0.534 (inactive),0.839 (inactive),0.0197 (inactive),-0.511 (inactive),-0.359 (inactive),0.3 (inactive),-0.93 (inactive),0.495,0.328
CCOC(=O)C[C@H]1[C@H](OC(=O)Cc2ccc3c(c2)OCO3)[C@@H](NC(=O)C2CCCCC2)c2cc(OCCCO)ccc2N1C(=O)c1ccc2ccccc2n1,0.177,1.72,0.726,0.435,-1.18,-2.42,0.436 (inactive),0.602,-0.703,0.125 (inactive),0.306,-1.65 (inactive),0.773 (inactive),-3.08 (inactive),-1.93 (inactive),0.133 (inactive),0.777 (inactive),0.259 (inactive),-0.338,0.302
O=C1C2C=CC(C(O)c3cc(C(F)(F)F)cc(C(F)(F)F)c3)N(Nc3ccc([N+](=O)[O-])cc3)C2C(=O)N1c1ccccc1 (stereo not given),-1.61,0.294,-3.51,-2.62,-4.06,-0.982,-0.699 (inactive),-1.03,-1.99,-0.0362 (inactive),-0.566,0.55 (inactive),-0.683 (inactive),0.665 (inactive),1.07 (inactive),0.565 (inactive),-2.26 (inactive),-1.25 (inactive),-2.18,0.29
CC(C)NC(=O)[C@@]1(C)c2ccccc2C(=O)N(C(C)C)[C@H]1c1ccc(CO)cc1,-0.619,0.545,-0.335,0.608,0.0593,0.313,-0.527 (inactive),0.713,1.32,-0.271 (inactive),-1.1,-0.106 (inactive),-0.822 (inactive),0.127 (inactive),0.972 (inactive),-0.553 (inactive),0.0378 (inactive),-0.611 (inactive),-0.43,0.0982
COc1ccc([Si](C)(C)[C@@H]2[C@@H](CCn3cc([C@H](O)c4ccccc4)nn3)O[C@]3(C(=O)N(Cc4ccc(N5CCOC5=O)cc4)c4ccccc43)[C@H]2C)cc1,-0.0046,0.417,0.215,-1.06,-1.3,1.67,0.00306 (inactive),0.417,-0.657,0.595 (inactive),0.977,0.146 (inactive),-0.806 (inactive),0.181 (inactive),0.483 (inactive),1.54 (inactive),0.323 (inactive),-0.0694 (inactive),-0.12,0.049
NC(=O)NCC#Cc1ccc2c(c1)[C@]1(C(=O)N2)[C@H](C(=O)O)[C@H]2C(=O)O[C@H](c3ccccc3)[C@H](c3ccccc3)N2[C@@H]1c1ccccc1OCCO,0.789,1.03,0.728,1.33,1.35,-0.867,-0.377 (inactive),-0.0612,0.997,0.877 (inactive),1.03,-1.81 (inactive),0.837 (inactive),-0.988 (inactive),2.75 (inactive),-0.888 (inactive),0.525 (inactive),1.16 (inactive),1,-0.0599
CC(C)CN1C(=O)[C@@]2(Cc3ccccc31)c1ccccc1C(=O)N(Cc1ccccc1C(F)(F)F)[C@H]2c1ccc(CO)cc1,1.23,1.06,0.493,0.939,1.2,0.786,-1.55 (inactive),0.01,-0.534,-0.236 (inactive),0.869,-1.94 (inactive),-0.696 (inactive),-4.83 (inactive),-0.103 (inactive),-2.06 (inactive),0.897 (inactive),1.72 (inactive),0.478,0.661
COCCOC(=O)N1C(=O)[C@@]2(c3cc(C#CC4=CCCCC4)ccc31)[C@H](c1ccccc1OCCO)N1[C@H](c3ccccc3)[C@H](c3ccccc3)OC(=O)[C@H]1[C@@H]2C(=O)N1CCc2cc(OC)c(OC)cc2C1,0.697,0.186,1.34,0.235,-2.05,0.767,3.23 (inactive),-1.06,-1.32,-0.926 (inactive),-0.605,1.46 (inactive),-0.347 (inactive),-0.349 (inactive),1.92 (inactive),2.25 (inactive),-0.398 (inactive),0.425 (inactive),-0.486,-0.11
C=CCC(OC(C)=O)[C@@H]1[C@@H](N(Cc2ccc(-c3ccccc3)cc2)C(=O)c2cccc3ccccc23)c2cc(OCCCO)ccc2N1C(=O)Cc1ccc2ccccc2c1 (stereo not given in full),-0.0841,-0.38,-0.0632,-0.211,-0.183,1.47,-1.43 (inactive),1.22,0.313,0.74 (inactive),0.0989,-0.456 (inactive),-0.144 (inactive),0.0505 (inactive),0.374 (inactive),-0.611 (inactive),0.326 (inactive),-0.299 (inactive),-0.187,0.18
